Each structure is given as a SMILES string. This is part of a sample that, as a whole, favours compounds with a hit. Of some 83,000 tested, about 20% had one in any assay.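 Results are percent growth after 48 hours of single-concentration exposure. 100 means growth as in untreated cells, lower positive values show inhibition; negative values down to -100 show cell death.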 Values without a mark were called inactive. Active and inactive are the calls of the source. How the source made its calls: active means growth percent below 10; inactive means the rest.

The assay relates to HL-60(TB) leukemia. As to the kind of experiment: NCI-60 one-dose screen, 48 h (100 = growth as untreated, 0 = no growth, -100 = all killed). The conditions noted are these: 10 µM unless noted.
Turning to `CCCCCCCCCCCCCCCCCC1=NCCCN1CCO`, the growth is 106%.

As for `c1ccc(-c2n[nH]c(-c3ccccn3)n2)nc1`, the growth was 105%.

Take `CN1CCN(Cc2ccc(NC(=O)c3cncc(C#Cc4cnc(N)cc4C#N)c3)cc2C(F)(F)F)CC1`: the growth is 4.46% (active).

In the case of `COc1ccc(C2CC(c3cccc(Nc4ccncc4)c3)=NN2c2ccccc2)cc1` (stereo not given), the growth is -32.8% (active).

As for `O=C1CC(c2nc3ccccc3[nH]2)CN1C1CCCCC1` (stereo not given), the growth was 101%.

For `Cc1nnc2c3nnc(-c4ccc(Cl)cc4)n3c3ccccc3n12`, the growth is 101%.

In the case of `N#Cc1c(NC(=O)c2ccccc2I)sc2c1CCCC2`, the growth is 12.6%.

Turning to `COc1ccccc1/C=C/C(=O)c1ccccc1`, the growth was 51.8%.

As to `COc1ccc(-c2cn3ccnc3c(-c3ccc4ncn(C5CCCCC5)c4c3)n2)cc1`, the growth was 1.36% (active).

With `Cn1c(Nc2ccc(C(F)(F)F)cc2)nc2cc(Oc3ccnc(-c4ncc(C(F)(F)F)[nH]4)c3)ccc21`, the growth is 30.3%.

In the case of `COc1cc(C(C)n2cc(-c3ccccc3)nn2)ccc1OC1CCCCC1` (stereo not given), the growth is 43.7%.

For `Cc1ccc(S(=O)(=O)NCCNc2cc(-c3cn(C(C)(C)C)nc3-c3cccc(O)c3)ccn2)cc1`, the growth is 65.8%.

For the molecule `Cc1cc(=O)oc2cc(OCCn3c(C)nn(-c4ccc(Cl)cc4)c3=O)ccc12`, the growth is -5.7% (active).

As for `Cc1nc2c(ccc3ccccc32)s1`, the growth is 84.2%.

With `Cc1ccc(N=Nc2c(N)nn(-c3ccccc3)c2N)cc1`, the growth was 17.5%.

Regarding `COC(=O)[C@@]12CC=C(C)[C@]3(C[C@H](c4ccoc4)OC3=O)[C@H]1C=C[C@@H](O)[C@@]2(O)C(=O)OC`, the growth is 107%.

For the molecule `CN1CCN(c2nc(Nc3ccc(O)cc3)nc3ccccc23)CC1`, the growth is 61.4%.

As for `CCOC(=O)C1=C(N)Oc2c(sc3c(C)cccc23)C1c1ccc(Cl)cc1` (stereo not given), the growth was 1.5% (active).

Turning to `N/C(=N\N=C\c1ccc2c(c1)OCO2)N/N=C\c1ccc2c(c1)OCO2`, the growth was 80%.

As to `COc1ccc2c(O)c(/C=C3\N=Nc4nc(C)ccc43)oc2c1CC1CCNCC1`, the growth was 94.3%.

In the case of `COc1ccc(-c2nc3sc4c(c3c(=O)[nH]2)CCCCCC4)cc1`, the growth is 29%.

As to `COC(=O)/C=C1/CCCCC1(C)C(=O)OC` (stereo not given), the growth is 102%.

With `Cc1nc2c3c(ncn2n1)Oc1c(c(=O)[nH]c2ccccc12)C3c1ccc(Cl)cc1` (stereo not given), the growth was 98%.

Consider `O=Nc1c(-c2c(O)[nH]c3ncccc23)[nH]c2ccccc12`, for which the growth is 125%.

Turning to `CCCNc1nc2ccccc2c2c(=O)c3cccc(Cl)c3sc12`, the growth is 108%.

As to `O=C(Oc1ccc[nH]c1=O)c1cc([N+](=O)[O-])cc([N+](=O)[O-])c1`, the growth was 75.7%.

In the case of `N#Cc1c(N)nc(Cl)c(C#N)c1C(=O)c1ccccc1`, the growth is 6.29% (active).

For `CO[C@]12C=C/C(=C(/C(=O)OCc3cccnc3)C(=O)CCCCCCCC[C@]3(OC)C=C/C(=C(/C(=O)OCc4cccnc4)C(=O)CCCCCCCC1)O3)O2`, the growth was -29.3% (active).

For `CN1CCCN(C(c2ccccc2)c2ccc(Cl)cc2)CC1` (stereo not given), the growth is 93.5%.

As to `Clc1nc2ccccc2nc1CI`, the growth was 93.8%.

On to `O=C(O)C[C@H](O)C[C@H](O)/C=C/c1c(C2CC2)nc2ccccc2c1-c1ccc(F)cc1`, for which the growth is 66.2%.

For `COc1cccc(NC(=O)OC(C)C)c1`, the growth is 72.7%.

`COc1ccc(/C(C)=C(\c2ccc(OCCN3CCOCC3)cc2)c2ccc(OC(=O)C3CCCCC3)cc2)cc1`: the growth was 126%.

On to `O=c1ccn(C2CC(O)C(O)C(CO)O2)c(=O)[nH]1` (stereo not given), for which the growth was 90.4%.

As to `COc1ccc2c(c1)NC(=O)CN2c1nc(NC2CC2)nc2ccccc12`, the growth was -5.55% (active).

Take `O=c1oc2ccc(F)cc2c(=O)n1-c1ccc(F)cc1F`: the growth was 16.7%.

In the case of `O=C(NOCCO)c1ccc2cncn2c1Nc1ccc(I)cc1F`, the growth is 23.5%.

Consider `CC(=O)Oc1ccccc1C(=O)N=C1[Se]CCCN1C(=O)c1ccccc1OC(C)=O`, for which the growth is 12.7%.

As to `CCOC(=O)c1c(C(F)(F)F)n([O-])c2ccc(OC)cc2[n+]1=O`, the growth is -9.6% (active).

Turning to `COc1ccc(C2=NN(/C=C3\SC(=O)NC3=Nc3ccc(F)cc3)C(c3ccc(F)cc3)C2)cc1` (stereo not given), the growth is 98.1%.

(Values after PubChem BioAssay (NCI).)
